Results published in the supplement of paper PMC6658780.
Counter-ions that a name gives are not always drawn. ± gives the standard deviation of the averaged measurements.

test system: Escherichia coli ATCC BAA-2469; assay: percent growth inhibition of drug + antibiotic vs DMSO control; higher = more growth inhibition; details: antibiotic (0.125x MIC): ciprofloxacin; 7 µM
Method: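 Prestwick drugs tested at 20 uM and 7 uM with an antibiotic at 0.125x MIC (16 mg/L when MIC >128 mg/L) against E. coli ATCC BAA-2469 (NDM-1) in CAMHB, 384-well plates, duplicate runs. Percent growth inhibition was computed from OD600 (24 h minus 0 h) relative to DMSO wells. Drug + DMSO-only wells are also given. […]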

| Structure (SMILES) | percent growth inhibition [%] |
| --- | --- |
| CS(=O)(=O)c1ccc([C@@H](O)[C@@H](CF)NC(=O)C(Cl)Cl)cc1 [Florfenicol] | 35.4 ± 4.7 |
| Oc1c(I)cc(Cl)c2cccnc12 [Clioquinol] | 7.92 ± 1.7 |
| CC(C)(C)C(=O)OCOC(=O)[C@@H]1N2C(=O)[C@@H](/N=C/N3CCCCCC3)[C@H]2SC1(C)C [Pivmecillinam hydrochloride] | 2.89 ± 3.3 |
| C#C[C@]1(OC(C)=O)CC[C@H]2[C@@H]3CCC4=C[C@@H](OC(C)=O)CC[C@@H]4[C@H]3CC[C@@]21C [Ethynodiol diacetate] | 5.09 ± 12 |

same assay, conditions: antibiotic (0.125x MIC): ciprofloxacin; 20 µM

| Structure (SMILES) | percent growth inhibition [%] |
| --- | --- |
| CO[C@H]1/C=C/O[C@@]2(C)Oc3c(C)c(O)c4c(O)c(c5c(nc6cc(C)ccn65)c4c3C2=O)NC(=O)/C(C)=C\C=C\[C@H](C)[C@H](O)[C@@H](C)[C@@H](O)[C@@H](C)[C@H](OC(C)=O)[C@@H]1C [Rifaximin] | 99.44 ± 0.47 |
| CS(=O)(=O)c1ccc([C@@H](O)[C@@H](CF)NC(=O)C(Cl)Cl)cc1 [Florfenicol] | 88.8 ± 2.8 |
| CO[C@H]1/C=C/O[C@@]2(C)Oc3c(C)c(O)c4c(O)c(c(/C=N/N5CCN(C6CCCC6)CC5)c(O)c4c3C2=O)NC(=O)/C(C)=C\C=C\[C@H](C)[C@H](O)[C@@H](C)[C@@H](O)[C@@H](C)[C@H](OC(C)=O)[C@@H]1C [Rifapentine] | 99.9 ± 4.6 |
| O=C1OCCN1/N=C/c1ccc([N+](=O)[O-])o1 [Furazolidone] | 102 ± 2.7 |
| Oc1c(I)cc(Cl)c2cccnc12 [Clioquinol] | 61.08 ± 0.34 |
| C#C[C@]1(OC(C)=O)CC[C@H]2[C@@H]3CCC4=C[C@@H](OC(C)=O)CC[C@@H]4[C@H]3CC[C@@]21C [Ethynodiol diacetate] | 8.86 ± 3.1 |
| N=C(NCCCCCCNC(=N)NC(=N)Nc1ccc(Cl)cc1)NC(=N)Nc1ccc(Cl)cc1 [Chlorhexidine] | 103 ± 3.8 |

same assay, conditions: antibiotic (0.125x MIC): gentamicin; 7 µM

| Structure (SMILES) | percent growth inhibition [%] |
| --- | --- |
| O=C1CN(/N=C/c2ccc([N+](=O)[O-])o2)C(=O)N1 [Nitrofurantoin] | 6.28 ± 5.3 |
| CO[C@H]1/C=C/O[C@@]2(C)Oc3c(C)c(O)c4c(O)c(c5c(nc6cc(C)ccn65)c4c3C2=O)NC(=O)/C(C)=C\C=C\[C@H](C)[C@H](O)[C@@H](C)[C@@H](O)[C@@H](C)[C@H](OC(C)=O)[C@@H]1C [Rifaximin] | 68.8 ± 13 |
| Oc1c(Cl)cc(Cl)c(Cl)c1Cc1c(O)c(Cl)cc(Cl)c1Cl [Hexachlorophene] | 21.4 ± 16 |
| Cn1c(=O)c2c(ncn2C)n(C)c1=O [Caffeine] | 1.53 ± 7.1 |
| Oc1c(I)cc(Cl)c2cccnc12 [Clioquinol] | 12.9 ± 5.2 |
| Oc1c(Cl)cc(Cl)c2cccnc12 [Chloroxine] | 40 ± 13 |
| N[C@@H]1CCCCN(c2c(F)cc3c(=O)c(C(=O)O)cn(C4CC4)c3c2Cl)C1 [Besifloxacin hydrochloride] | 6.28 ± 5.6 |

same assay, conditions: antibiotic (0.125x MIC): gentamicin; 20 µM

| Structure (SMILES) | percent growth inhibition [%] |
| --- | --- |
| CC1CS(=O)(=O)CCN1/N=C/c1ccc([N+](=O)[O-])o1 (stereo not drawn) [Nifurtimox] | 2.95 ± 0.97 |
| Cc1cccc(C)c1NC(=O)C1CCCCN1C (stereo not drawn) [Mepivacaine hydrochloride] | 1.04 ± 3.1 |
| CC1=C(/C=C/C(C)=C/C=C/C(C)=C\C(=O)O)C(C)(C)CCC1 [Isotretinoin] | 12.7 ± 20 |
| O=C1OCCN1/N=C/c1ccc([N+](=O)[O-])o1 [Furazolidone] | 113 ± 20 |
| Oc1c(I)cc(Cl)c2cccnc12 [Clioquinol] | 88.9 ± 10 |
| Oc1c(Cl)cc(Cl)c2cccnc12 [Chloroxine] | 112 ± 19 |
| N=C(NCCCCCCNC(=N)NC(=N)Nc1ccc(Cl)cc1)NC(=N)Nc1ccc(Cl)cc1 [Chlorhexidine] | 112 ± 19 |

same assay, conditions: antibiotic (0.125x MIC): meropenem; 7 µM

| Structure (SMILES) | percent growth inhibition [%] |
| --- | --- |
| CCCCCCCCCCCCCCCC[N+](C)(C)CCN(Cc1ccc(OC)cc1)c1ncccn1 [Thonzonium bromide] | -2.72 ± 5.5 |
| O=C1CN(/N=C/c2ccc([N+](=O)[O-])o2)C(=O)N1 [Nitrofurantoin] | 2.1 ± 2.9 |
| CO[C@H]1/C=C/O[C@@]2(C)Oc3c(C)c(O)c4c(O)c(c5c(nc6cc(C)ccn65)c4c3C2=O)NC(=O)/C(C)=C\C=C\[C@H](C)[C@H](O)[C@@H](C)[C@@H](O)[C@@H](C)[C@H](OC(C)=O)[C@@H]1C [Rifaximin] | 94.7 ± 4.2 |
| Oc1c(I)cc(Cl)c2cccnc12 [Clioquinol] | 7.81 ± 2.7 |
| CCCCCCCCNC(C)C(O)c1ccc(SC(C)C)cc1 (stereo not drawn) [Suloctidil] | 1.25 ± 3.5 |
| CCC[C@@H]1C[C@@H](C(=O)N[C@@H]([C@H]2O[C@H](SC)[C@H](O)[C@@H](O)[C@H]2O)[C@H](C)Cl)N(C)C1 [Clindamycin hydrochloride] | 13.3 ± 0.73 |
| N[C@@H]1CCCCN(c2c(F)cc3c(=O)c(C(=O)O)cn(C4CC4)c3c2Cl)C1 [Besifloxacin hydrochloride] | 2.23 ± 6.8 |

same assay, conditions: antibiotic (0.125x MIC): meropenem; 20 µM

| Structure (SMILES) | percent growth inhibition [%] |
| --- | --- |
| CCCCCCCCCCCCCCCC[N+](C)(C)CCN(Cc1ccc(OC)cc1)c1ncccn1 [Thonzonium bromide] | 34.1 ± 20 |
| CO[C@H]1/C=C/O[C@@]2(C)Oc3c(C)c(O)c4c(O)c(c5c(nc6cc(C)ccn65)c4c3C2=O)NC(=O)/C(C)=C\C=C\[C@H](C)[C@H](O)[C@@H](C)[C@@H](O)[C@@H](C)[C@H](OC(C)=O)[C@@H]1C [Rifaximin] | 99 ± 1.7 |
| CO[C@H]1/C=C/O[C@@]2(C)Oc3c(C)c(O)c4c(O)c(c(/C=N/N5CCN(C6CCCC6)CC5)c(O)c4c3C2=O)NC(=O)/C(C)=C\C=C\[C@H](C)[C@H](O)[C@@H](C)[C@@H](O)[C@@H](C)[C@H](OC(C)=O)[C@@H]1C [Rifapentine] | 96.3 ± 5.3 |
| O=C1OCCN1/N=C/c1ccc([N+](=O)[O-])o1 [Furazolidone] | 113 ± 20 |
| CCC[C@@H]1C[C@@H](C(=O)N[C@@H]([C@H]2O[C@H](SC)[C@H](O)[C@@H](O)[C@H]2O)[C@H](C)Cl)N(C)C1 [Clindamycin hydrochloride] | 42.6 ± 12 |
| N=C(NCCCCCCNC(=N)NC(=N)Nc1ccc(Cl)cc1)NC(=N)Nc1ccc(Cl)cc1 [Chlorhexidine] | 99.2 ± 1.6 |
